Source: PubChem
C diff HTS = inhibitors of Clostridium difficile growth; Clostridium difficile clinical isolate growth, OD600, 24 h; stronger effect = lower value; growth activity, negative = inhibition, % at 16 µg/mL (by protocol); actives 0.25% (n = 86,000);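 active means mean growth activity at or below -80% and every replicate also at or below -80%; inconclusive means mean at or below -80% but some replicate above -80%; inactive means mean growth activity above -80%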
Pf Dd2 growth = blocks growth of Plasmodium falciparum Dd2 parasites | actives 2.3% (n = 94,000) | activity change, % at 10 µM | P. falciparum Dd2 growth, SYBR Green, 72 h; stronger effect = lower value; in the data active means activity change below about -80%; inconclusive means no clear call, values can overlap the other calls
T cruzi growth-1 = blocks T. cruzi growth in NIH3T3 culture. inhibition, % at 8.34 µM. actives 5.9% (n = 77,000). T. cruzi beta-gal in NIH3T3, GalScreen luminescence, 90 h;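 active means mean inhibition above about 93%, with at least 55% of replicates each passing it, limit read from the data, passing the limit was not always enough; inconclusive means only one of those two conditions holds; inactive means neither condition holds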
T cruzi growth-2 = inhibitors of T. cruzi proliferation | shares compounds with T cruzi growth-1 | T. cruzi beta-gal in NIH3T3, GalScreen luminescence, 90 h | inhibition, % at 8.35 µM | actives 72% (n = 5,600);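 active means mean replicate inhibition above about 95% and at least 55% of replicates individually reaching it, limit read from the data; inconclusive means only one of the two criteria is met; inactive means neither criterion is met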
T cruzi growth-3 = blocks T. cruzi growth in NIH3T3 host cells. inhibition, % at 2.09 µM. actives 21% (n = 5,600). shares compounds with T cruzi growth-1. T. cruzi beta-gal in NIH3T3, GalScreen luminescence, 90 h;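 active means mean inhibition above about 95%, with at least 55% of replicates also reaching it, limit read from the data; inconclusive means meets just one of the two conditions; inactive means meets neither condition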
3T3 cytotox = cytotoxicity in mouse NIH/3T3 fibroblasts; shares compounds with T cruzi growth-1; NIH/3T3 viability, CellTiter-Glo ATP luminescence, 90 h; cytotoxicity (signal decrease), % at 8.35 µM; actives 14% (n = 5,600);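 active means mean signal decrease across replicates above about 35% based on untreated-well scatter, with enough replicates individually passing, limit read from the data; inconclusive means no rule stated though some were filed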
NIH3T3 tox 2 = cytotoxicity in mouse NIH/3T3 fibroblasts; shares compounds with T cruzi growth-1; NIH/3T3 viability, CellTiter-Glo ATP luminescence, 90 h; inhibition, % at 24.9 µM; actives 56% (n = 5,600);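 active means mean loss of cell viability signal at or above a set limit, and enough replicates individually reaching it; inconclusive means meets only the mean limit or only the replicate share; inactive means meets neither condition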
Each line names hits and unclear results; the compound was inactive in the other large screens (follow-up assays come after a bar, where shown); ! = not active in a repeat. In the library only some 6.8% were active in any assay of this set; here they are far more common.

C[C@@H]1CN([C@H](C)CO)S(=O)(=O)c2ccc(C#Cc3ccccc3)cc2O[C@H]1CN(C)C(=O)Nc1ccc2c(c1)OCO2	T cruzi growth-1 91.7 | T cruzi growth-2 107.8 | T cruzi growth-3 95.9! | 3T3 cytotox inactive | NIH3T3 tox 2 31.9
CCS(=O)(=O)N1[C@@H](CO)[C@H](c2ccccc2)C12CN(C(=O)C1CC1)C2	none (no result: T cruzi growth-1)
Cc1ccc(S(=O)(=O)Nc2ccc3c(c2)C(=O)N([C@@H](C)CO)C[C@@H](C)[C@@H](CN(C)C(=O)Nc2ccc(F)cc2)OCCCC[C@@H](C)O3)cc1	T cruzi growth-1 105.3 (no result: C diff HTS) | T cruzi growth-2 104.3 | T cruzi growth-3 inactive | 3T3 cytotox inactive | NIH3T3 tox 2 inactive
O=C(c1ccc2c(c1)OCO2)N1CCCCN2[C@H](CO)[C@@H](c3ccc(-c4ccccc4)cc3)[C@@H]2C1	T cruzi growth-1 115.0 | T cruzi growth-2 99.2 | T cruzi growth-3 inactive | 3T3 cytotox 52.3 | NIH3T3 tox 2 88.2
Cc1noc(C)c1S(=O)(=O)Nc1ccc2c(c1)C(=O)N([C@H](C)CO)C[C@H](C)[C@@H](CN(C)Cc1ccc(C(=O)O)cc1)OCCCC[C@@H](C)O2	none
O=C(C[C@H]1CC[C@@H](NC(=O)c2ccncc2)[C@@H](CO)O1)NCc1ccncn1	none (no result: T cruzi growth-1)
Cc1ccccc1-c1ccc([C@@H]2[C@H]3CN(C(=O)c4cccnc4)CCCCN3[C@H]2CO)cc1	none
O=C(Nc1cc(F)ccc1F)N[C@@H]1CC[C@H](CCn2cc(C3CC3)nn2)O[C@H]1CO	none (no result: C diff HTS)
CCCN1C[C@@H](C)[C@@H](OC)CN(C)C(=O)c2cc(NC(=O)c3ccccc3F)ccc2OC[C@@H]1C	none (no result: C diff HTS)
C[C@@H]1CN([C@@H](C)CO)S(=O)(=O)c2ccc(-c3ccccc3)cc2O[C@H]1CN(C)C(=O)C1CCCCC1	T cruzi growth-1 inconclusive | T cruzi growth-2 97 | T cruzi growth-3 inactive | 3T3 cytotox inactive | NIH3T3 tox 2 inactive
O=C(C[C@H]1CC[C@@H]2[C@H](COC[C@H](O)CN2Cc2nccs2)O1)NCc1ccc(Cl)cc1	none (no result: C diff HTS)
CCC(=O)N(C)C[C@@H]1Oc2cc(C#CC3CCCCC3)ccc2S(=O)(=O)N([C@H](C)CO)C[C@H]1C	none
Cc1ccc(S(=O)(=O)Nc2cccc3c2O[C@@H](CN(C)Cc2ccc(C(F)(F)F)cc2)[C@H](C)CN([C@@H](C)CO)C3=O)cc1	none
O=C(C[C@H]1C[C@H]2c3cc(NC(=O)CC4CC4)ccc3O[C@H]2[C@@H](CO)O1)NCc1ccc(-c2ccccc2)cc1	none
C[C@H]1CN([C@@H](C)CO)C(=O)c2cc(NC(=O)Nc3ccc(C(F)(F)F)cc3)ccc2O[C@@H]1CN(C)S(=O)(=O)c1cn(C)cn1	none (no result: C diff HTS)
C[C@@H]1CN([C@H](C)CO)C(=O)c2cc(C#CCN(C)C)cnc2O[C@H]1CN(C)Cc1ccc(C(=O)O)cc1	none
CCNC(=O)C[C@H]1C=C[C@H](NC(=O)C2CCC2)[C@H](CO)O1	none (no result: Pf Dd2 growth, T cruzi growth-1)
CCc1cnc(N2[C@@H](C#N)[C@@H](c3ccc(C4=CCCCC4)cc3)[C@@H]2CO)s1	T cruzi growth-1 99.6 | T cruzi growth-2 96.3 | T cruzi growth-3 inactive | 3T3 cytotox inconclusive | NIH3T3 tox 2 59.7
Cc1cccc(-c2ccc([C@H]3[C@H]4CN(S(=O)(=O)c5cccs5)CCCCN4[C@H]3CO)cc2)c1	T cruzi growth-1 107 | T cruzi growth-2 103 | T cruzi growth-3 99 | 3T3 cytotox inactive | NIH3T3 tox 2 46
COc1cccc(-c2ccc(CC[C@H]3O[C@H]4CC[C@H](CO)O[C@H]4C[C@@H]3NS(C)(=O)=O)cc2)c1	none (no result: T cruzi growth-1)
O=C(c1ccc2c(c1)OCO2)N1CCCCN2[C@H](C1)[C@@H](c1ccc(-c3ccccc3)cc1)[C@@H]2CO	none
C[C@H](CO)N1C[C@H](C)[C@H](CN(C)Cc2ccc(Oc3ccccc3)cc2)Oc2ccc(NC(=O)Nc3ccc(F)cc3)cc2C1=O	T cruzi growth-1 109 | T cruzi growth-2 98 | T cruzi growth-3 inactive | 3T3 cytotox inactive | NIH3T3 tox 2 104
CC(C)C#Cc1ccc([C@H]2[C@@H](CO)N3CCCCN(C(=O)Nc4ccccc4)C[C@@H]23)cc1	T cruzi growth-1 113 | T cruzi growth-2 107 | T cruzi growth-3 inactive | 3T3 cytotox 41 | NIH3T3 tox 2 34
C[C@H]1CN([C@@H](C)CO)C(=O)c2cc(NC(=O)Nc3ccc(C(F)(F)F)cc3)ccc2O[C@H]1CN(C)C	none
C[C@H](NC(=O)[C@@H]1[C@@H](CO)[C@@H]2Cn3c(ccc(-c4ccncc4)c3=O)[C@H]1N2C)c1ccccc1	none
COc1cccc(S(=O)(=O)Nc2ccc3c(c2)[C@H]2C[C@@H](CC(=O)NCCc4ccccc4)O[C@H](CO)[C@H]2O3)c1	none (no result: C diff HTS)
C[C@@H]1CCCCO[C@H](CN(C)Cc2ccc(C(F)(F)F)cc2)[C@H](C)CN([C@H](C)CO)C(=O)c2cc(NC(=O)Nc3cccc4ccccc34)ccc2O1	T cruzi growth-1 inconclusive | T cruzi growth-2 105.4 | T cruzi growth-3 116.8 | 3T3 cytotox inactive | NIH3T3 tox 2 inactive
C[C@H]1CN([C@@H](C)CO)S(=O)(=O)c2ccc(C#CC3CCCCC3)cc2O[C@@H]1CN(C)C	T cruzi growth-1 109 | T cruzi growth-2 109 | T cruzi growth-3 inactive | 3T3 cytotox inactive | NIH3T3 tox 2 104
Cc1cccc(-c2ccc([C@H]3[C@H](CO)N4CCCCN(C(=O)NC(C)C)C[C@@H]34)cc2)c1	T cruzi growth-1 106 | T cruzi growth-2 107 | T cruzi growth-3 inactive | 3T3 cytotox inactive | NIH3T3 tox 2 96
O=C(C[C@H]1CC[C@@H]2[C@H](COC[C@@H](O)CN2Cc2cccc(C(F)(F)F)c2)O1)NCc1ccccc1	none
Cc1noc(C)c1S(=O)(=O)Nc1cccc2c1O[C@@H](CN(C)C(=O)NC1CCCCC1)[C@@H](C)CN([C@H](C)CO)C2=O	none (no result: C diff HTS)
O=C(Nc1ccc(F)cc1)N1CCCCN2[C@H](CO)[C@@H](c3ccc(-c4ccncc4)cc3)[C@@H]2C1	none
COc1cccc(C#Cc2ccc3c(c2)O[C@@H](CN(C)C(C)=O)[C@@H](C)CN([C@@H](C)CO)S3(=O)=O)c1	none
O=C(Nc1ccc2c(c1)[C@@H]1C[C@@H](CC(=O)N3CCCCC3)O[C@@H](CO)[C@@H]1O2)C1CCOCC1	none (no result: C diff HTS)
CCC(=O)N(C)C[C@H]1Oc2cc(C#Cc3ccncc3)ccc2S(=O)(=O)N([C@H](C)CO)C[C@@H]1C	none
